For 40 sequences, sensor-assay potency score (higher = more potent) results are on record in the OligoGym collection.
Further: reference of the scale not given here.

The target in the first assay is SLC2A8. The assay can be described thus: pooled miR-30 sensor sort-seq; sequence = guide strand. The settings on record: shRNA.
TTAGCTGCACACAGGAGCCGAG returned a sensor-assay potency score (higher = more potent) of -0.983.

TGAACACCATGACCACACCTGA gave a sensor-assay potency score (higher = more potent) of -0.865.

TTGGTGAGGACGCAGATGCCTG returned a sensor-assay potency score (higher = more potent) of -1.08.

Consider TTTAGTTTCAGGGACACAGAAC, for which the sensor-assay potency score (higher = more potent) is -0.989.

As for ATTTCGGAGATGTAGACCGGGG, the sensor-assay potency score (higher = more potent) is -0.598.

The sequence TAGCTGCACACAGGAGCCGAGC returned a sensor-assay potency score (higher = more potent) of -1.45.

ATTAGCTGCACACAGGAGCCGA yielded a sensor-assay potency score (higher = more potent) of -0.991.

In turn, TCTGCATAGAACATGACGGCGT registered a sensor-assay potency score (higher = more potent) of -0.336.

With AAAAGGACACTGAAGATGCAGA, the sensor-assay potency score (higher = more potent) is -0.924.

As to ATCTCTGACATGAGGAGCCAGG, the sensor-assay potency score (higher = more potent) was -1.73.

For TGAGTCAGCAGGAAGCGCGGGG, the sensor-assay potency score (higher = more potent) is -0.717.

Sequence TTTGTTCCAGAGTCTTTCCTTT showed a sensor-assay potency score (higher = more potent) of 0.354.

The target of a further assay is SLC30A10. The assay is described as above. The settings on record: shRNA.
Regarding TTAAGCATTTGAAACATTCTAT, the sensor-assay potency score (higher = more potent) amounted to 0.231.

Sequence TCTTTGAACACTGTATCCGCAG showed a sensor-assay potency score (higher = more potent) of -0.212.

Sequence ATTTGAAACATTCTATAGCTGC displayed a sensor-assay potency score (higher = more potent) of -0.495.

In the case of TTAGAAACAAGAACTTCTTTGA, the sensor-assay potency score (higher = more potent) was 0.415.

As to TCTGAGAATATTTTCTACCTTA, the sensor-assay potency score (higher = more potent) was -0.0606.

With TTAGCTAGAAGTTCTAATCAGT, the sensor-assay potency score (higher = more potent) is 0.384.

As to TAACACTGCCAGTTACACGGGT, the sensor-assay potency score (higher = more potent) is -0.383.

On to TTTTGTTAAGACTTTGTCCGTG, for which the sensor-assay potency score (higher = more potent) worked out at 0.41.

TTTGTTAAGACTTTGTCCGTGG registered a sensor-assay potency score (higher = more potent) of 0.766.

TTAAGCTATGATCTCACCTGAG returned a sensor-assay potency score (higher = more potent) of -0.235.

Turning to TTTTGGGACCATCTGTAGCAGA, the sensor-assay potency score (higher = more potent) was -0.988.

With TAAGCTATGATCTCACCTGAGC, the sensor-assay potency score (higher = more potent) is -0.73.

The target in the next assay is SLC30A1. The description is as above. The settings on record: shRNA.
TTAATCTCTATCACAACAGCAG yielded a sensor-assay potency score (higher = more potent) of 0.193.

Sequence TTGATTTAGAGCCTACACTAGC showed a sensor-assay potency score (higher = more potent) of -0.669.

The sequence TTTTCAGCTTTAGTCCTCCTGG showed a sensor-assay potency score (higher = more potent) of -0.574.

Take TTTGTTTAGGAACAGTTTGTAG: the sensor-assay potency score (higher = more potent) is -1.09.

The sequence TAGTGTCCCACAACATTGCTTC showed a sensor-assay potency score (higher = more potent) of 0.199.

The sequence TTAAGTAATGGATAGGTTGTGT displayed a sensor-assay potency score (higher = more potent) of -0.332.

Sequence TTTACTACTACAATCACTGAAC came in with a sensor-assay potency score (higher = more potent) of -0.0512.

TTCACTTGTACTTCCACTGTAT had a sensor-assay potency score (higher = more potent) of 0.732.

As to TAATCTCTATCACAACAGCAGG, the sensor-assay potency score (higher = more potent) is -1.43.

The sequence TAGATTGTTACTAAGTTCTAAA gave a sensor-assay potency score (higher = more potent) of -0.976.

As for TTCTTCTCTAGATTGTTACTAA, the sensor-assay potency score (higher = more potent) was -0.537.

Turning to TACACTAGCAAATTCAGGCTGA, the sensor-assay potency score (higher = more potent) was 0.702.

Another assay deals with SLC34A1. Described as above. Particulars: shRNA.
For the sequence TTGAGCATCTTGACTAGGAGGA, the sensor-assay potency score (higher = more potent) turned out to be 0.961.

TGGACCACGAAGGTCATGCTGG came in with a sensor-assay potency score (higher = more potent) of -0.818.

TCTCAATGCTGATCACACCAAG: the sensor-assay potency score (higher = more potent) is -0.785.

In turn, TTAAAGCAGTCATGCACCGTGG came in with a sensor-assay potency score (higher = more potent) of -0.651.
